Measurements as given in the supplement of paper PMC6763611.

System: Plasmodium falciparum NF54
Assay: growth inhibition relative to untreated control; higher = more inhibition
Settings: 1 µM; MM + chorismate end-products (CM screening medium); 72 h
Summary of the method: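 In dark 96-well half-area plates, each well held 100 μL of P. falciparum NF54 ring-stage culture at 1% parasitemia and 1% hematocrit. The cultures received a single test-compound dose of 5 μM or 1 μM and were kept at 37 °C for 72 h, in minimal RPMI either plain or enriched with folate (2.2 μM), pABA (7.3 μM), pHBA (7.3 μM), tyrosine (111 μM), phenylalanine (90 μM) and tryptophan. SYBR Green staining gave growth inhibition, expressed against untreated wells, with uninfected erythrocytes serving as the background.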

Structure (SMILES) | growth inhibition
Cc1ccc(NC(=O)c2cc(S(=O)(=O)NC(C)(C)C)ccc2C)nc1 | 70.6%
C[C@H](C(N)=O)N1CCCC[C@H]1c1ccc(OCc2cccc(F)c2)cc1 | 18.3%
Cc1nnc(NCc2cccc(Cl)c2)c2ccccc12 | 37.2%
N=C(N)c1ccc(OCCCCCOc2ccc(C(=N)N)cc2)cc1 | 98.6%
NC(CC(=O)c1ccc(Cl)cc1Cl)C(Cl)(Cl)Cl (stereo not drawn) | < 0%
Cc1ccc2oc(-c3cc(NC(=O)Cc4ccccc4)ccc3Cl)nc2c1 | < 0%
COc1cc(C2=NCCN2)cc2cc(-c3ccc(C4=NCCN4)cc3)oc12 | 78%
O=C(NC1=NCCS1)c1sc2cc(F)ccc2c1Cl | 25.1%
CCCCOC(=O)Nc1cc2nc(C3CCCCC3)[nH]c2cc1N1CCCC1 | 11.2%
COc1ccc(-c2nc(-c3cccc(NC(=O)Cc4ccc(F)cc4)c3)no2)cc1OC | 46.5%
CC(Oc1ccccc1)C(=O)Nc1nc(-c2ccccn2)cs1 (stereo not drawn) | < 0%
Cc1ccc(S(=O)(=O)N2CCN(C(=O)c3cc(-c4ccccc4)n[nH]3)CC2)cc1 | 94.2%
c1cncc(NCc2ccc(-c3cc4ccncc4cc3OC3CCNCC3)s2)c1 | 98.6%
c1ccc(Oc2ccc(-c3cc(CN4CCOCC4)[nH]n3)cc2)cc1 | 0.894%
CS(=O)(=O)c1ccc(C(=O)N(CC2CCCO2)c2nc3ccccc3s2)cc1[N+](=O)[O-] (stereo not drawn) | < 0%
CC(C)(C)C(=O)N(CCCCCCN1C[C@H](O)[C@@H](O)[C@H](O)[C@H]1CO)C1CCCCCC1 | 28.4%
Cc1nn(C(=O)Nc2cccc(C(F)(F)F)c2)c(C)c1Sc1ncccn1 | 0.416%
Cc1cc(C(=O)Nc2cnn(Cc3ccc(Cl)cc3Cl)c2)no1 | 80.3%
COc1cccc(-c2cc3c(Nc4cccnc4)nccc3[nH]2)c1 | 91%

Structure (SMILES) | growth inhibition
O=C1N(Cc2cc3ccccc3s2)CC2CN(Cc3ccccc3)CCN12 (stereo not drawn) | 97.5%
Nc1ncnc2c1ncn2[C@@H]1O[C@H](COS(=O)(=O)NC(=O)c2ccccc2O)[C@@H](O)[C@H]1O | 32.6%
CC[C@@H](CO)NCCN[C@@H](CC)CO | 12.3%
O=C(Nc1cnc2ccccc2c1)c1cccc(-n2cnnn2)c1 | 94.1%
COCC(C)NC(=O)CSc1ncnc2sc(-c3ccccc3)cc12 (stereo not drawn) | 11.3%
O=C(Nc1nnc(S)s1)c1cc(Br)ccc1Cl | 31.8%
O=C(NCCN1CCCC1)c1cc(NCCN2CCOCC2)nc2ccc(Cl)cc12 | 97.7%
Brc1cncc(-c2cc(NCCCn3ccnc3)nc(-c3ccccc3)n2)c1 | > 100%
COC(=O)c1c(NC(=O)c2c(F)c(F)c(F)c(F)c2F)sc2c1CCCCC2 | 26.9%
CNC(=O)C1Cc2c([nH]c3cc(Cl)ccc23)C2(CCN(CCc3ccccc3)CC2)N1 (stereo not drawn) | 87%
COc1ccc(Cl)cc1NC(=O)CN(C)C(=O)c1cnn(-c2ccccc2)n1 | 98.1%
Cc1nn(C)cc1C(C)Nc1nncc(-c2ccc(C(F)(F)F)cc2)n1 (stereo not drawn) | 94.7%
COC(=O)c1ccc(F)cc1NS(=O)(=O)c1cccc(-c2cnn(Cc3ccccc3)c2)c1 | 33.2%
CNC(=O)c1nn(C)c2c1C(C)(C)Cc1cnc(Nc3ccc(N4CCN(C)CC4)cc3)nc1-2 | 64.5%
c1coc(CNc2nc(N3CCCCC3)nc3ccccc23)c1 | 68.6%
CC(C)(C)c1cnc(NC(=O)c2ccccc2O)s1 | 38.5%
c1cc(C2=NCCN2)cc(-c2cc(-c3ccc(C4=NCCN4)cc3)no2)c1 | 81.6%
Cc1ccc(-c2nc(CN(Cc3ccccn3)C(C)C)cs2)o1 | 47.7%
O=C([C@@H](c1ccc(Cl)cc1)c1cccnc1)N1CCN(c2ccc(C(F)(F)F)cc2)CC1 | < 0%
